Assay results taken from PubChem BioAssay (NCI).
This is part of a sample that, as a whole, favours compounds with a hit. Of some 79,000 tested, about 15% had one in any assay. A number with no mark means an inactive call. The source made the active and inactive calls. Rule as the data show it: active = growth inhibition above about 70%; inactive = the rest.

What was measured:
[1] = NCI Yeast Anticancer Drug Screen. Data for the rad50 strain (AID 155);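 also: 0% = growth of vehicle-only cultures of the same strain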; settings: S. cerevisiae rad50 strain growth inhibition, active compounds read high
How it was run: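 Vehicle-treated cultures provide the reference for the growth inhibition reported for compound-exposed, repair-deficient yeast.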

[2] = NCI Yeast Anticancer Drug Screen. Data for the mec2-1 strain (AID 157); settings: S. cerevisiae mec2-1 strain, active compounds read high
How it was run: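 Strain: mec2-1 (DNA repair/cell cycle alteration). Compound exposure, then growth measured; inhibition expressed relative to vehicle.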

[3] = NCI Yeast Anticancer Drug Screen. Data for the sgs1 mgt1 strain (AID 161);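 also: 0% = growth of cultures given vehicle only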; settings: S. cerevisiae sgs1 mgt1 strain, active compounds read high
How it was run: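 Read-out: growth inhibition vs vehicle controls. Cells: mutant yeast strain deficient in DNA damage repair.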

[4] = NCI Yeast Anticancer Drug Screen. Data for the cln2 rad14 strain (AID 165);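 also: 0% = growth equal to vehicle treated cultures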; settings: S. cerevisiae cln2 rad14 strain, active compounds read high
How it was run: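 Compounds are applied to the cln2 rad14 yeast strain, and growth is then compared with that of vehicle-treated cultures to give inhibition.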

[5] = NCI Yeast Anticancer Drug Screen. Data for the bub3 strain (AID 167); settings: S. cerevisiae bub3 mutant strain, active compounds read high
How it was run: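 Mutant yeast screening strain plus compound; vehicle-treated cultures serve as the 0% inhibition reference.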

[6] = NCI Yeast Anticancer Drug Screen. Data for the mlh1 rad18 strain (AID 175); settings: S. cerevisiae mlh1 rad18 strain growth inhibition, active compounds read high
How it was run: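 Read-out is yeast growth inhibition, calculated against vehicle-only controls. The compound was applied to a strain engineered with DNA damage repair alterations.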

[7] = at 5.0 µM (retest, dose inferred, filed as 0.5)
[8] = at 50.0 µM (retest, dose inferred, filed as 5.0)

| SMILES | growth inhibition [1, 7] | growth inhibition [1, 8] | growth inhibition ([1]; at 50.0 µM) | growth inhibition [2, 7] | growth inhibition [2, 8] | growth inhibition ([2]; at 50.0 µM) | growth inhibition [3, 7] | growth inhibition [3, 8] | growth inhibition ([3]; at 50.0 µM) | growth inhibition [4, 7] | growth inhibition [4, 8] | growth inhibition ([4]; at 50.0 µM) | growth inhibition [5, 7] | growth inhibition [5, 8] | growth inhibition ([5]; at 50.0 µM) | growth inhibition [6, 7] | growth inhibition [6, 8] | growth inhibition ([6]; at 50.0 µM) |
| --- | --- | --- | --- | --- | --- | --- | --- | --- | --- | --- | --- | --- | --- | --- | --- | --- | --- | --- |
| O=C(NCCCCCCNC(=O)n1cc(F)c(=O)[nH]c1=O)NCCCOCCOCCOCCOCCOCCOCCOCCOCCOCCOCCOCCOCCOCCOCCOCCOCCOCCOCCOCCOCCOCCCNC(=O)C(O)C(O)C(O)C(O)CO (stereo not given) | 6% | 31% | 42.2% | 4% | 60% | 82% (active) | 23% | 87% (active) | 76.8% (active) | 33% | 8% | 24.4% | 11% | 34% | -4.9% | 7% | 35% | -10.8% |
| CN(C)c1ccc(/C=C\c2c3ccccc3cc[n+]2[O-])cc1 | -4% | -1% | 70% | -5% | 0% | 3% | 0% | -12% | 17.9% | -5% | -5% | -10.2% | -6% | -11% | 21% | -10% | 8% | 14.8% |
| Cc1cc(N/N=C/c2cccc3ccccc23)c2cc3c(cc2n1)OCO3 | 7% | 72% (active) | 99.2% (active) | 2% | 79% (active) | 99% (active) | 27% | 72% (active) | 99.1% (active) | -6% | 56% | 97.8% (active) | -3% | 75% (active) | 99.2% (active) | 20% | 91% (active) | 98.5% (active) |
| C[n+]1c(-c2ccc(/C=C/C=N\NC(=O)c3ccc(C(=O)N/N=C\C=C\c4ccc(-c5cn6ccccc6[n+]5C)cc4)cc3)cc2)cn2ccccc21 | 18% | 98% (active) | 96.1% (active) | 5% | 97% (active) | 96.8% (active) | 16% | 98% (active) | 96.8% (active) | 22% | 97% (active) | 96.3% (active) | 36% | 97% (active) | 95.5% (active) | 21% | 97% (active) | 96.8% (active) |
| Cc1ccnc(NC(c2ccccc2)c2ccc3cccnc3c2O)c1 (stereo not given) | 0% | 95% (active) | 98.3% (active) | -5% | 97% (active) | 96.3% (active) | -3% | 95% (active) | 97.7% (active) | -7% | 95% (active) | 95.4% (active) | -6% | 96% (active) | 98.7% (active) | 6% | 95% (active) | 97.4% (active) |
| CN(C)CC(C)(C)/C(=N\Nc1ccccc1)c1ccccc1 | 6% | 82% (active) | 5.6% | 3% | 86% (active) | -5.2% | 51% | 95% (active) | 4.55% | 25% | 62% | 38.9% | 30% | 93% (active) | 98% (active) | 22% | 80% (active) | 33% |
| Clc1ccc2[nH]c(-c3ccccc3)c(-c3ccccn3)c2c1 | 81% (active) | 94% (active) | 96.2% (active) | 80% (active) | 98% (active) | 94.5% (active) | 93% (active) | 98% (active) | 97.7% (active) | 81% (active) | 97% (active) | 94% (active) | 93% (active) | 97% (active) | 96.7% (active) | 96% (active) | 97% (active) | 95.4% (active) |
| CCOc1ccccc1N1C(=O)C=CC1=O | 57% | 67% | 92% (active) | 60% | 75% (active) | 93.6% (active) | 99% (active) | 100% (active) | 93.8% (active) | 99% (active) | 100% (active) | 90.5% (active) | 100% (active) | 100% (active) | 92.3% (active) | 42% | 58% | 92.5% (active) |
| CCOC(=O)CCc1ccc(OC)c(OC)c1 | 1% | -2% | -9.55% | 16% | -4% | 23% | 0% | -2% | 22.9% | 3% | -8% | 38.7% | -2% | 19% | 17.4% | 2% | -1% | -5.15% |
| O=C1Nc2ccccc2/C1=N\N=c1/scc(-c2ccccc2)n1-c1ccccc1 | 13% | 72% (active) | 59.5% | 5% | 74% (active) | 74.5% (active) | 8% | 61% | 62.1% | 10% | 90% (active) | 62.6% | 9% | 87% (active) | 51.7% | 9% | 78% (active) | 88.5% (active) |
